The list is not random: actives were taken first. Their share in the collection is about 7.4%.
FLuc counter: qHTS profiling assay for firefly luciferase inhibitor/activator using purifed enzyme and Km concentrations of substrates (counterscreen for miR-21 project). Luciferin 4-monooxygenase (Photinus pyralis), P08659. purified FLuc, Km substrates, luminescence inhibition. Potency, µM (highest dose often 57.5 µM), for inactives: at the top dose activity change, negative = inhibition, actives largely listed as inhibitors. 6.9% of 360,000 active. AID 588342, 2011;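 also: plate controls were vehicle for no effect and reference inhibitor for full effect; nearly all actives have a fitted effect of over 55% in size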
Target sequence (P08659 whole entry, looked up): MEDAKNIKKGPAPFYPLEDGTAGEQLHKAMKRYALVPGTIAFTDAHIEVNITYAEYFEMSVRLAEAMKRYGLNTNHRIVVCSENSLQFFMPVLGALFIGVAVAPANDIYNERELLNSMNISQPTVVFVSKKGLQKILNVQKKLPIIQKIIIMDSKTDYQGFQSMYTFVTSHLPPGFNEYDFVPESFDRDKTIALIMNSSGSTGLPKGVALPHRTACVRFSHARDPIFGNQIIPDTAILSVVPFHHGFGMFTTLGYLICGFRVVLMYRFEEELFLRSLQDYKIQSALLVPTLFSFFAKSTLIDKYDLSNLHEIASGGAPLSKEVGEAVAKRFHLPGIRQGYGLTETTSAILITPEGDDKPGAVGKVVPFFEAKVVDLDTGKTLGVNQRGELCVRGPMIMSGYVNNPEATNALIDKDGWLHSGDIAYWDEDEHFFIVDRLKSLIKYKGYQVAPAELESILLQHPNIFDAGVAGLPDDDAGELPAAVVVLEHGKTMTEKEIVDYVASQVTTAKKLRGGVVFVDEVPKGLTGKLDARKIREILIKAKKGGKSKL
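Biochemical qHTS of compounds, final roughly 60 µM downward over six points, against 10 nM purified firefly luciferase using Km concentrations of substrates (10 uM D-luciferin, 10 uM ATP) in Tris acetate pH 7.5 buffer; luminescence output.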
Rab9 promoter act: qHTS Assay for Rab9 Promoter Activators; Huh7 Rab9 promoter-luciferase reporter, luminescence, 24 h; Potency, µM (doses to about 9.22 µM), without a hit: at the top dose activation, negative = inhibition, hits mostly activators; 2.8% of 320,000 active; also: % of control where 0% means no effect; nearly all actives have a fitted effect of over 60% in size
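Steps: seed 1500 Huh7 Rab9-luc cells per well, rest 2 h at 37 °C; add compound in DMSO; incubate 24 h; add luciferase reagent, 10 min ambient; read luminescence.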
ELG1 genotoxic: qHTS screen for small molecules that induce genotoxicity in human embryonic kidney (HEK293T) cells expressing luciferase-tagged ELG1. HEK293T ELG1-luciferase reporter, luminescence, 16 h. Potency, µM (titrated, usually from 46 µM), without a hit: top-dose activity change, positive = activation, actives largely listed as activators. 1.3% of 330,000 active. AID 504466, 2011; also: % of control where 0% means no effect; nearly all actives have a fitted effect of over 60% in size
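Cells (2,000/well) expressing the ELG1-luciferase fusion are dosed by pin tool and kept 16 hr at 37 °C, 5% CO2. Signal comes from ONE-Glo luciferase reagent after 30 min at room temperature.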
SMN2 splice up: qHTS Assay for Enhancers of SMN2 Splice Variant Expression | HEK293 SMN2-luciferase splicing reporter, luminescence, 30-36 h | Potency, µM (series often up to 46.1 µM), for inactives: at the highest dose activity change, positive = activation, usual class: activators | 2.8% of 210,000 active; also: % of control where 0% means no effect; nearly all actives have a fitted effect of over 55% in size
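HEK293 cells carry an SMN2 minigene-luciferase reporter in which exon 7 inclusion puts luciferase in frame. Cells were seeded at 2000 cells/well, attached for 10-12 hours, then exposed to compounds for 30-36 hours at 37C before ONE-Glo luminescence.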
NPC1 prom act: qHTS Assay for NPC1 Promoter Activators; Huh7 NPC1 promoter luciferase reporter, 24 h; Potency, µM (series often up to 9.22 µM), without a hit: at the highest dose activation, usual class: activators; 2.4% of 320,000 active; also: % of control where 0% means no effect; nearly all actives have a fitted effect of over 60% in size
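Luminescence from an NPC1 promoter-driven luciferase reporter in stably transfected Huh7 cells was measured after 24 h compound treatment at 37 °C, followed by 10 min ambient incubation with luciferase detection reagent.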
An asterisk follows results filed as active; ? = inconclusive; . = no result given; ! = not confirmed by another sample; [ ] = another dose, or the depositor's remark. Calls follow the shape of the dose curve; as a rule, active = well fitted curve in the direction sought with a large enough effect; inconclusive = small, poorly fitted or top-dose-only effect, or another doubt; inactive = no such curve, though single readings can be large; an effect the other way counts as inactive or inconclusive. Potency is read from the fitted curve at half-maximal effect.

SMILES	FLuc counter	Rab9 promoter act	ELG1 genotoxic	SMN2 splice up	NPC1 prom act
CN1CCN(c2ccc(NC(=O)c3ccc4c(c3)OCO4)cc2)CC1	10.7µM*	1.78µM*	?	?	2.51µM*
COc1cc(C=O)ccc1OCC(=O)Nc1cccc(S(=O)(=O)N(C)c2ccccc2)c1	-18.3%	-0.1%	0.6%	.	-2.4%
O=[N+]([O-])c1cc(-c2nc(-c3ccccn3)no2)ccc1NCc1ccccc1	-17.7%	.	.	.	.
COC(=O)N/N=C/c1cccc(OC(=O)c2ccc3c(c2)OCO3)c1	16.9µM*	-0.4%	-1.3%	.	-2.4%
Cc1ccc(C(=O)COC(=O)c2cc(-c3cccs3)nc3ccccc23)cc1	2.39µM*	.	.	-1.8%	.
Cc1nn(-c2ccc(N3CCCCC3)nn2)c(C)c1CCC(=O)Nc1ccc(F)c(F)c1	5.36µM*	2.51µM*	0.6%	.	2.51µM*
CNc1ccc(Oc2nc([N+](=O)[O-])nn2C)cc1	-0.8%	-6.4%	-0.5%	8.6%	-1.7%
Cc1c(C(=O)O)cccc1-c1ccc(C=O)o1	?	1.1%	9.4%	?	6.3%
CCNC(=S)N/N=C/c1cn(Cc2ccc(F)cc2)c2ccccc12	5.3%	-1.2%	-0.2%	-41.3%	2.8%
CCc1nnc(NC(=O)c2ccc(COc3ccccc3)o2)s1	-13.5%	3.3%	16.0%	-2.3%	2.2%
Clc1ccc(C2=Nn3c(nnc3-c3cc(-c4ccccc4)n[nH]3)SC2)cc1	-3.8%	-10.1%	-24.7%	20.6%	7.7%
S=C(Nc1ccc(-c2nc3ccccc3[nH]2)cc1)Nc1cccnc1	13.5µM*	1.41µM*	?	.	?
Clc1ccc(-c2nc3ccccn3c2CN2CCCCC2)cc1	?	10.9%	9.7%	-4.7%	0.8%
COc1ccc(C(C(=O)NCCC(C)C)N(CCN2CCOCC2)C(=O)Cn2nnc3ccccc32)c(OC)c1 (stereo not drawn)	3.8%	-5.0%	-0.5%	.	-7.9%
Cc1sc2ncnc(N=Nc3c(O)[nH]c4ccccc34)c2c1C	0.849µM*	?	3.2%	-13.0%	15.9%
Cc1cccc(Oc2ccc(NC(=O)c3ccccc3C(=O)O)cc2)c1	21.3µM*	-4.7%	5.5%	.	2.1%
Brc1ccc(-c2nc(-c3ccccc3)no2)o1	12µM*	2.51µM*	8.2µM*	17.8µM*	3.55µM*
Cc1cc(NS(=O)(=O)c2ccc(NC(=O)/C=C/c3ccc(Br)cc3)cc2)no1	19µM*	-1.6%	5.1%	.	-5.9%
C(=C\c1ccco1)/c1nc2ccccc2[nH]1	1.9µM*	0.631µM*	?	.	3.55µM*
COc1ccc2c(=O)cc(C(F)(F)C(F)(F)F)oc2c1	-3.5%	5.9%	0.2%	.	4.2%
NNC(=O)c1ccc(COc2ccc3ccccc3c2)cc1	6.01µM*	18.0%	1.0%	.	?
Cc1ccc2nc(-c3ccc(NC(=O)COC(=O)c4ccco4)cc3)sc2c1	10.7µM*	0.316µM*	2.91µM*	2.24µM*	0.447µM*
Cc1cccc(/C(N)=N/OC(=O)c2cccnc2)c1	9.53µM*	3.98µM*	?	.	?
Cc1ccnc(NC(=O)Cc2ccc(-c3ccccc3)cc2)c1	10.7µM*	-36.8%	2.31µM*	.	-4.4%
COc1ccc(NC(=O)CN(C)C(=O)c2cn(-c3ccccc3)nc2-c2cccs2)cc1	16.9µM*	-4.9%	-24.8%	.	-1.7%
SMILES	FLuc counter	Rab9 promoter act	ELG1 genotoxic	SMN2 splice up	NPC1 prom act
CN(/N=C/C=C/c1ccccc1)c1cc(=O)n(C)c(=O)[nH]1	-19.2%	15.7%	-2.6%	9.6%	10.6%
O=C(O)c1ccc(N/N=C/c2ccc(OC(=O)c3ccccc3Cl)cc2)cc1	1.9µM*	?	?	-28.4%	?
CCOC(=O)c1c(NC(=O)CSc2cn(CCNC(=O)c3ccc(OC)c(OC)c3)c3ccccc23)sc2c1CCCC2	-4.7%	.	.	1.1%	.
O=C(OCC(=O)N1CCc2ccccc2C1)c1ccc(O)cc1	.	.	7.2%	.	.
Cc1cc(C)n(C(C)CC(=O)NCc2ccc(N(C)C)cc2)n1 (stereo not drawn)	-4.8%	.	.	.	.
C/C(=N\NC(N)=S)c1ccc[nH]1	.	.	.	-0.2%[9.22 µM]	.
CCCCNC(=O)Cn1cnc2sc(C)c(S(=O)(=O)N3CCN(c4ncccn4)CC3)c2c1=O	1.5%	-0.4%	-0.5%	-11.9%	0.0%
COc1ccc(-c2cc(=O)c3cc(OC)ccc3o2)cc1	0.213µM*	0.251µM*	?	0.891µM*!	0.501µM*
CCOc1ccc(CCNC(=O)CCCc2nnc3n(C)c(=O)c4sccc4n23)cc1OCC	-3.2%	.	.	-6.2%	.
Cc1ccc(C)c(NC(=O)Cn2c(=O)n(-c3ccccc3C)c(=O)c3c2c2cc(C)ccc2n3C)c1	-4.1%	.	.	.	.
Cc1cc(C(=O)Nc2cccc(C(=O)O)c2)c(C)o1	10.7µM*	3.98µM*	?	?	3.55µM*
O=c1cc(/C=C/c2ccccc2)oc2ccccc12	6.01µM*	2.24µM*	2.59µM*	11.2µM*	?
COc1cccc(C(=O)NC(=S)Nc2ccc(Cl)c(C(=O)O)c2)c1	?	.	.	-2.6%	.
Nc1ncnc2nc(-c3ccc(C[P+](c4ccccc4)(c4ccccc4)c4ccccc4)cc3)[nH]c12	.	.	.	-18.4%[9.22 µM]	.
CCOc1ccc(-c2cccc(NC(=O)c3cccs3)c2)nn1	?	-4.7%	-6.3%	.	1.3%
Cc1c(C(=O)/C=C/N(C)C)nnn1-c1ccc(Cl)cc1C#N	4.5%	2.3%	0.5%	.	0.7%
O=C(NNC(=O)c1ccc(-c2ccc([N+](=O)[O-])cc2)o1)c1ccncc1	.	4.9%	5.3%	.	-1.8%
COc1ccccc1OCC(=O)NCCS(=O)(=O)N1CCN(c2ccccc2OC)CC1	-2.6%	.	.	.	.
Cc1cccc(-c2noc(-c3cc4ccccc4oc3=O)n2)c1	1.35µM*	2.82µM*	?	?	3.16µM*
